# Test results reported in PubChem BioAssay.
# Values joined by “and” are separate entries in the source; they are usually repeats but may differ in a detail not shown here. Equal values may be shown once. Active and inactive are the calls of the source.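 Rule for the calls, unless noted: active = mean z-score across replicates of 1.96 or higher in either the MELAS or the Rieske mutant cell line; inactive = the rest.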
# Columns and labels:
# [1] = compounds altering circadian rhythm period length – cell-based, LOPAC library, luminescence reporter (AID 2774; call rule not given here;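 note: values are relative to mean of DMSO wells on each plate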); details: circadian reporter cells, at 7 µM, actives lie on both sides
# [2] = Wnt pathway potentiators raising nuclear beta-catenin – imaging, WNT3A-conditioned medium, mouse C2C12, NPC library, primary screen (AID 1117326; in the data active = nuclear beta-catenin stimulation mostly above about 4.2%, no sharp cut-off; inactive = mostly below about 10%; note: reference of the scale not given here); details: stronger effect = higher value
# [3] = stimulators of insulin release from INS-1E, primary screen, cell-based, 5 mM glucose, NPC library (AID 1117329;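 active = compound raises insulin release from rat beta cells at 5 mM glucose, no numeric limit stated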; note: reference of the scale not given here); details: rat INS-1E insulin secretion, at 10 µM, stronger effect = higher value
# [4] = growth inhibition of GSK3B-pretreated HCT116 cells – cell-based, CellTiter-Glo, 0.2 to 20 µM (AID 1117336;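 active = compounds lowering colon cancer cell viability after pretreatment blocking the GSK3B kinase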); details: HCT116 viability after GSK3B inhibitor, at 20 µM, stronger effect = higher value
# [5] = inhibition of endothelial tube formation, primary screen, imaging, VEGF stimulated, CD31 staining, tube area, NPC library (AID 1117340;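 active = compound that reduces growth-factor-driven endothelial tube area in a mixed cell culture, no cutoff stated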); details: VEGF-stimulated ADSC/ECFC co-culture, at 10 µM, stronger effect = higher value
# [6] = GLP1 release stimulators, primary, NCI-H716, NPC library (AID 1117341;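 active = compound raises GLP1 secretion from the human gut endocrine cells, with no numeric limit stated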; note: reference of the scale not given here); details: NCI-H716 cells, at 10 µM, stronger effect = higher value
# [7] = HCT116 colon cancer cell growth inhibition, primary screen, CellTiter-Glo luminescence, NPC library (AID 1117342;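 active = compounds that lower survival of HCT116 colon cancer cells in the luminescence readout, no numeric limit stated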); details: at 20 µM (top of the series)
# [8] = reduced SW480 viability measured with CellTiter-Glo, NPC library, primary (AID 1117343;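 active = compounds that lower viability of the colon cancer cells in the luminescence readout, with no numeric limit stated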); details: CellTiter-Glo luminescence; at 20 µM (top of the series)
# [9] = NPC library primary testing for decreased DLD-1 cell viability via CellTiter-Glo (AID 1117346;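 active = compounds that lower survival of DLD-1 colon cancer cells in the luminescence readout, no cutoff given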); details: DLD-1 viability, CellTiter-Glo luminescence; at 20 µM (top of the series)
# [10] = compounds altering viability of human ES cells (AID 493140; call rule not given here;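 note: cells exposed to compounds for four days before counting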); details: human embryonic stem cell survival screen; stronger effect = higher value
# [11] = P. berghei load reduction in hepatocytes – cell-based, HepG2, luciferase luminescence, HepG2 viability, primary screen (AID 624349; in the data active = parasite load remaining mostly below about 12%, no sharp cut-off; inactive = mostly above about 10%;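 note: 100% = mean of DMSO negative control wells on the same plate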); details: P. berghei liver stage in HepG2, luciferase luminescence, concentration not given here; parasite load remaining: stronger effect = lower value; viability: measured here: HepG2 viability without parasites
# [12] = viability loss with induced miR-34 in A549 – imaging, A549 dox-inducible miR-34, nuclei and caspase counts, primary screen (AID 1347080;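 active = compounds whose cell count with miR-34 switched on is under 0.7 times the count with it off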); details: A549 miR-34 inducible, Hoechst nuclei count, 48 h
# [13] = MELAS cybrid and Rieske KO viability enhancers – cell-based, MELAS cybrids, Rieske KO mouse fibroblasts, CellTiter-Glo, primary screen (AID 1508586); details: low glucose;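 note: z relative to plate mean and SD of compound and empty wells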
# [14] = measured here: relative caspase fold change +Dox/-Dox
# [15] = measured here: total cells with miR-34 induction, stronger effect = lower value
# [16] = measured here: total cells without miR-34 induction
# [17] = MELAS cybrid survival, CellTiter-Glo 48 h, stronger effect = higher value
# [18] = Rieske KO mouse fibroblast survival, CellTiter-Glo 72 h
# [19] = stronger effect = lower value, cell number ratio, induced over uninduced
SMILES,period change [1],nuclear beta-catenin stimulation ([2]; at 10 µM),"nuclear beta-catenin stimulation ([2]; stimulation, at 2 µM)",insulin secretion stimulation [3],viability decrease [4],tube area decrease [5],GLP1 secretion stimulation [6],inhibition of viability [7],viability decrease (inhibition) [8],viability decrease (inhibition) [9],survival [10],parasite load remaining [11],viability [11],fold change ([12]; stronger effect = lower value),"fold change [12, 14]","cell count [12, 15]","cell count [12, 16]","z-score [13, 17]","z-score [13, 18]","fold change [12, 19]"
Clc1cccc(N2CCNCC2)c1,0.065 h (inactive),1% (inactive),0.1%,3.9% (inactive),15% (inactive),3.3% (inactive),6.5% (inactive),10.8% (inactive),68.5% (active),26.4% (inactive),,,,,,,,,,
OC(c1ccccc1)(c1ccccc1)C1CCNCC1,,-0.1% (inactive),0.4%,17.4% (inactive),-5.8% (inactive),27.7% (inactive),0.1% (inactive),-10.1% (inactive),117% (active),2.9% (inactive),34.8 (inactive),42.4% (inactive) and 92.2% (inactive),47.4% and 92.3%,0.979 (inactive) and 0.871 (inactive),1.21 and 1,8990 and 7950,9180 and 9130,-0.109 (inactive) and -0.124 (inactive),-0.152 and 0.513,
C[C@@H]1CN(C2CCC(C#N)(c3ccc(F)cc3)CC2)CC[C@]1(C(=O)O)c1ccccc1 (stereo partly specified),,0% (inactive),0.4%,-1.7% (inactive),18.6% (inactive),9.6% (inactive),1.1% (inactive),15.3% (inactive),33.5% (inactive),30.7% (inactive),4.42 (inactive),126% (inactive),76.2%,0.976 (inactive),0.701,9400,9630,-1.75 (inactive),-1.19,
CC=CC1C(C(=O)OCc2c(F)c(F)c(COC)c(F)c2F)C1(C)C (stereo unspecified),,2.1% (inactive),-0.3%,0.95% (inactive),,,-3.8% (inactive),,,,,,,,,,,,,
C=C1CC[C@@]2(O)[C@H]3Cc4ccc(O)c5c4[C@@]2(CCN3CC2CC2)[C@H]1O5,,0.5% (inactive),2.1%,1.2% (inactive),-11.9% (inactive),5.1% (inactive),2.6% (inactive),20.1% (inactive),7.8% (inactive),6.2% (inactive),,,,,,,,0.147 (inactive),-0.2,
CC(C)NCC(O)c1ccccc1Cl (stereo unspecified),,-0.5% (inactive),0.8%,11.3% (inactive),-4.5% (inactive),8.9% (inactive),3.1% (inactive),0.8% (inactive),23.3% (inactive),9% (inactive),,,,,0.533,8950,9320,-0.27 (inactive),-0.204,0.961 (inactive)
CCCCCCCCOC(=O)c1ccccc1C(=O)OCCCCCCCC,,3.1% (inactive),-1.3%,0.05% (inactive),5.3% (inactive),,-0.4% (inactive),32% (inactive),-4.6% (inactive),3.6% (inactive),,,,,,,,,,
CCNCC(O)c1cccc(O)c1 (stereo unspecified),,-1.1% (inactive),2.2%,0.6% (inactive),-11.3% (inactive),0.2% (inactive),-2.7% (inactive),1.7% (inactive),15.1% (inactive),-2.7% (inactive),9.33 (inactive),95% (inactive),69.4%,,0.593,9690,10400,0.575 (inactive),0.102,0.936 (inactive)
CCC1(c2cccc(O)c2)CCCCN(C)C1 (stereo unspecified),,-0.6% (inactive),-0.3%,19.8% (inactive),10.8% (inactive),-4.7% (inactive),1.4% (inactive),-13.6% (inactive),57% (active),13.3% (inactive),2.75 (inactive),114% (inactive),77.7%,0.914 (inactive) and 0.925 (inactive),0.54 and 0.493,8800 and 7600,9630 and 8210,-0.204 (inactive) and -0.911 (inactive),-0.179 and 0.197,
O=S(=O)(O)c1cc(O)ccc1O,,0.1% (inactive),2.5%,3.2% (inactive),-0.4% (inactive),3% (inactive),-3% (inactive),2.4% (inactive),19.4% (inactive),10.6% (inactive),4.5 (inactive),113% (inactive),69.3%,0.958 (inactive) and 1.35 (inactive),0.623 and 0.929,8960 and 8580,9360 and 6370,-0.259 (inactive) and 0.566 (inactive),-0.197 and 0.515,
CC(=O)OCC1=C(C(=O)O)N2C(=O)[C@@H](N)[C@H]2SC1,,-0.8% (inactive),0.2%,-2.9% (inactive),27.2% (inactive),10.2% (inactive),1.9% (inactive),-5.2% (inactive),82.6% (active),29.3% (inactive),9.33 (inactive),107% (inactive) and 94.3% (inactive),91.6% and 74.9%,0.918 (inactive),1.55,8570,9340,0.366 (inactive),-0.158,
